An excerpt weighted towards active compounds, which were near 3.1% of everything screened.
KKLEB cytotox: cytotoxicity in KKLEB CF airway cells, primary screen, cytotoxicity control for CF NF-kB inhibitor project, cell-based, uHTS, fluorescence assay plates; activity change (cytotoxicity), % at 5 µM; KKLEB CF airway cells viability, ATPlite luminescence, overnight; hits give low values; cells stimulated with P. aeruginosa culture filtrate; 360,000 tested, 0.36% active; AID 602141, 2011;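 active means corrected activity change at or below -50% at 5 µM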
CF NFkB inh: inhibitors of PAF-induced NF-kB signaling, primary screen, cell-based, GFP fluorescence, uHTS | KKLEB NF-kB-GFP reporter, GFP fluorescence overnight | inhibition, % at 5 µM | 360,000 tested, 0.86% active | AID 588850, 2011;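 active means at least 50% inhibition at 5 µM, scaled per plate between neutral and stimulator controls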;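 further: PAF is a Pseudomonas aeruginosa culture filtrate used as stimulus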
HIF-2a block: HIF-2a reporter inhibitors, primary screen, luminescence, 786-0 RCC cells. inhibition, % at 18.8 µM. AID 624352, 2012. 360,000 tested, 0.72% active. 786-0 RCC cells HIF-2a reporter, luciferase luminescence, overnight;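 active means inhibition of the luminescence signal of 40% or more relative to plate controls, in a single-dose primary screen at 18.75 µM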
TRAIL sens C8: viability loss with TRAIL in NB7+C8 cells, primary screen, TRAIL sensitizer project, cell-based, ATPlite luminescence; inhibition (viability loss, TRAIL sensitization), % at 10 µM; 360,000 tested, 1% active;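 active means compounds causing at least 50% loss of cell viability in the single-dose screen, relative to plate controls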
Peg3 prom inh: Peg3 promoter-driven luciferase inhibitors, primary screen, cell-based, HeLa, luciferase luminescence | HeLa PEG-Prom luciferase reporter, overnight | inhibition, % at 20 µM | 360,000 tested, 1.7% active | AID 588405, 2011;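 active means inhibition of at least 50% at 20 µM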
PPC-1+TRAIL kill: compounds killing PPC-1 cancer cells with TRAIL present, primary screen, TRAIL potentiator project, ATPLite luminescence, uHTS | 220,000 tested, 0.41% active | cell killing (% activity), % at 4 µM or 5 µM | AID 1443, 2008 | PPC-1 cells + TRAIL, ATPLite viability luminescence;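 active means cell killing above 50% in the first pass at 4 µM, then a duplicate retest at 5 µM averaging 50% or more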
PPC1 cytotox: cytotoxicity in PPC-1 cells, confirmation, cytotoxicity control for TRAIL apoptosis potentiator project, cell-based, ATP content luminescence; shares compounds with PPC-1+TRAIL kill; PPC-1 viability, ATPlite luminescence, overnight; cytotoxicity, % at 5 µM; 1,200 tested, 50% active; AID 1447, 2008;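 active means reconfirmed compounds whose average cytotoxicity reaches 50% or more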
Numbers stand for hits; i = inactive; nt = no result given.

SMILES	KKLEB cytotox	CF NFkB inh	HIF-2a block	TRAIL sens C8	Peg3 prom inh	PPC-1+TRAIL kill	PPC1 cytotox
O=C(Nc1ccc2c(c1)nc1n2CCSC1)c1ccco1	i	i	i	72	i	60	58
C[C@H](CO)N1C[C@H](C)[C@H](CN(C)Cc2ccccc2)Oc2ncc(Br)cc2C1=O	i	i	i	i	i	nt	nt
NC(=O)c1ccsc1NC(=O)c1ccc2c(c1)CCCC2	-58	i	i	85	i	78	76
CCOC(=O)C1(C(=O)OCC)NC(=O)CC1CC(C)C (configuration not stated)	i	i	i	i	i	nt	nt
CC1CCCC/C1=N\NS(=O)(=O)c1ccc(Br)cc1 (configuration not stated)	i	i	i	i	i	i	i
CC(C)NC(=O)C1CCCN(S(=O)(=O)c2cccs2)C1 (configuration not stated)	i	i	i	i	i	i	i
Cn1c(-c2ccccc2)cnc1SCC(=O)NCc1ccco1	i	i	i	i	i	i	i
O=C(NCCCN1CCCC1=O)c1cccc(C(F)(F)F)c1	i	i	i	i	i	i	i
CCOc1ccc(NC(=O)n2ncc3c(C)cccc32)cc1	i	i	i	i	i	nt	nt
CCOc1ccc(NC(=O)CCCc2cc(-c3ccc(OCC)cc3)on2)cc1	i	i	i	i	i	i	nt
CNC(=O)c1ccccc1NC(=O)C1CC(=O)N(C(C)C)C1 (configuration not stated)	i	i	i	i	i	nt	nt
COc1ccc(C(O)C(CN2CCOCC2)c2ccccc2)cc1F (configuration not stated)	i	i	i	i	i	i	nt
O=C(N1CCCCC1)N1CCN(C(c2ccccc2)c2ccccc2)CC1	i	i	i	i	i	i	nt
N/C(=N\OC(=O)c1cc(Cl)ccc1Cl)c1ccccn1	i	i	i	63	i	55	58
Cn1ccsc1=NC(=O)c1ccc(Cl)c([N+](=O)[O-])c1	i	i	i	i	i	nt	nt
CC(=O)OC(Cn1nc(C)cc1C)c1ccccc1 (configuration not stated)	i	i	i	i	i	i	i
CCN(CC)C(=O)CSc1nc(N)c(C#N)c(-c2cccs2)c1C#N	i	i	i	i	i	i	nt
Cn1c(=NC(=O)c2ccco2)sc2ccccc21	i	i	i	59	i	50	53
Cc1ccc(NC(=O)CCN2C(=O)NC(C)(C)C2=O)cc1F	i	i	i	i	i	nt	nt
c1ccc(Nc2ncnc3c2oc2ccccc23)cc1	i	i	i	i	i	i	i
O=C(NC1CC1)c1cccc(Nc2ccc(-c3ccc4c(c3)OCCO4)nn2)c1	i	i	i	72	i	69	66
O=C(CCN1C(=O)/C(=C/c2cccs2)SC1=S)Nc1ccccc1O	i	i	i	i	i	nt	nt
COCCCN(C(=O)CCSc1ccc(F)cc1)c1c(N)n(Cc2ccccc2)c(=O)[nH]c1=O	i	i	i	i	i	nt	nt
CCc1ccn2cc(-c3cc(-c4ccccc4)no3)nc2c1	-52	i	64	90	73	81	80
CS/C(Nc1cc(Cl)ccc1Cl)=C(/C#N)C(=O)c1ccco1	i	i	i	76	i	i	i
SMILES	KKLEB cytotox	CF NFkB inh	HIF-2a block	TRAIL sens C8	Peg3 prom inh	PPC-1+TRAIL kill	PPC1 cytotox
O=C(Nc1nc2cc3c(cc2s1)OCO3)c1ccco1	i	i	i	75	i	68	72
Cc1ccc(-n2c(-c3ccccc3)c[n+]3c2CCc2ccccc2-3)c(C)c1	i	i	i	i	i	i	i
Oc1ccc(Nc2ncnc3c2oc2ccccc23)cc1	i	i	i	i	i	nt	nt
CSc1ncccc1C(=O)N1CCCC(N2CCN(c3ccccc3C)CC2)C1 (configuration not stated)	i	i	i	i	i	nt	nt
O=C(CSc1n[nH]c(-c2ccccn2)n1)Nc1ccc(F)cc1	i	i	i	i	i	nt	nt
COc1ccc(NCc2nnc(SCC(=O)c3ccc(OC)cc3)o2)cc1	i	i	i	i	i	i	nt
CC(C)(C)C(=O)Nc1cccc(-c2nc3ccccc3c(=O)o2)c1	i	i	i	59	i	52	53
CN(C(=O)CN1CCCCCC1)c1c(N)n(Cc2ccccc2)c(=O)[nH]c1=O	i	i	i	i	i	nt	nt
CC#CCN1c2ccccc2[C@]23C[C@@H](C(=O)OC)N(C(=O)OCC)C2=NC(C(=O)OC)=C(C(=O)OC)[C@H]13	i	i	i	i	i	i	nt
COc1cccc(/C=N/Nc2nccnc2Cl)c1O	i	i	i	72	53	i	i
CC(C)(C)c1ccc(-c2cc(C(=O)NNC(=O)Nc3ccccc3)c3ccccc3n2)cc1	i	i	i	68	i	64	61
COc1ccccc1-n1c(C)cc(/C=C2/C(=N)N3C(=NC2=O)SN=C3S(C)(=O)=O)c1C	i	i	i	58	i	i	55
Cc1cc2nc3ccc(=[N+](C)C)cc-3sc2cc1N	i	52	i	51	i	72	72
Nc1cc2[nH]c(=O)c3ccccc3c2cc1[N+](=O)[O-]	i	i	i	i	i	nt	nt
CC(=O)N=c1sc2cc(C)ccc2n1C	i	i	i	i	i	i	i
Cc1ccc2c(c1)c1c3n2CCCNC3CCC1 (configuration not stated)	i	i	i	i	i	i	nt
Cc1nnc(NC2=NCCC2)s1	i	i	i	i	i	i	i
CNc1nc(-c2ccccc2)nnc1C(F)(F)F	i	i	i	i	i	i	nt
O=C(NCc1ccccn1)c1cc(-c2ccc(-c3ccccc3)cc2)nc2ccccc12	i	i	i	82	i	61	61
O=C(Nc1ccc(Cl)cc1C(=O)c1ccccn1)c1ccccc1	i	i	i	i	i	nt	nt
C/C(=N\NC(=O)c1ccccc1O)c1cccs1	i	i	i	70	i	58	54
CC(=O)c1c(C)[nH]c(C(=O)Nc2nc(C)cs2)c1C	i	i	i	73	i	66	65
CCCCn1c(N)c(N(CCC(C)C)C(=O)COC(=O)Cc2ccc(Cl)cc2)c(=O)[nH]c1=O	i	i	i	i	i	nt	nt
CCOC(=O)c1ccc(CN2Cc3ccccc3C2=O)cc1	i	i	i	i	i	nt	nt
CCc1ccc(-c2cc(C(=O)Nn3cnnc3)c3ccccc3n2)cc1	i	i	i	93	i	97	97
Cc1ccccc1NS(=O)(=O)c1ccc(C(=O)NCc2ccccc2CN2CCCC2)cc1	i	i	i	i	i	nt	nt
O=C1/C(=C/c2cccs2)COc2ccccc21	i	i	i	i	i	i	nt

Assay outcomes from PubChem.
